Rows were chosen to be rich in hits. Some 1.8% of all compounds tested hit in one or more screens of this group.
EBV gp42 block = blocks Epstein-Barr virus glycoprotein 42 binding; Q1HVG2; Fluorescence polarization binding assay, mP read-out; inhibition, % (tested at 21.74 µM); hit rate 0.42% among 220,000; AID 1085; in the data active means inhibition above about 50%
MEX-5 binding = C. elegans MEX-5 TCR-2 RNA binding activity. hit rate 0.38% among 300,000. MEX-5/FITC-TCR2 RNA binding, fluorescence polarization; active compounds read low. Q9XUB2. activity score (negative = inhibition of binding), % at 10 µM;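 active means inhibition past about -25% in most replicates, and total fluorescence under double the plate's negative control median, limit read from the data; inconclusive means replicates evenly split on the limit, or fluorescence at least double controls; inactive means too little inhibition in most replicates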;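 further: 0% = DMSO and -100% = 5 µM competing unlabeled TCR2 RNA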
eIF4H inh = inhibitors of RNA binding by human eIF4H; eIF4H fluorescence polarization binding assay; AID 2012; Q15056; inhibition, % at 35 µM; hit rate 0.94% among 290,000;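 further: calls also rest on retests at 20 µM and on dose response follow-up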
PABP1 MLLE inh = blocks PAM2 peptide binding to the PABP1 MLLE domain. P11940. GST-MLLE / FITC-PAM2 fluorescence polarization. inhibition, % at 20 µM. hit rate 0.36% among 360,000; in the data active means inhibition above about 35%, passing the limit was not always enough;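 further: plate controls were DMSO wells with GST-MLLE for no effect and wells lacking GST-MLLE protein for full effect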
Target sequence (P11940 whole entry, looked up, the tested form may be a part): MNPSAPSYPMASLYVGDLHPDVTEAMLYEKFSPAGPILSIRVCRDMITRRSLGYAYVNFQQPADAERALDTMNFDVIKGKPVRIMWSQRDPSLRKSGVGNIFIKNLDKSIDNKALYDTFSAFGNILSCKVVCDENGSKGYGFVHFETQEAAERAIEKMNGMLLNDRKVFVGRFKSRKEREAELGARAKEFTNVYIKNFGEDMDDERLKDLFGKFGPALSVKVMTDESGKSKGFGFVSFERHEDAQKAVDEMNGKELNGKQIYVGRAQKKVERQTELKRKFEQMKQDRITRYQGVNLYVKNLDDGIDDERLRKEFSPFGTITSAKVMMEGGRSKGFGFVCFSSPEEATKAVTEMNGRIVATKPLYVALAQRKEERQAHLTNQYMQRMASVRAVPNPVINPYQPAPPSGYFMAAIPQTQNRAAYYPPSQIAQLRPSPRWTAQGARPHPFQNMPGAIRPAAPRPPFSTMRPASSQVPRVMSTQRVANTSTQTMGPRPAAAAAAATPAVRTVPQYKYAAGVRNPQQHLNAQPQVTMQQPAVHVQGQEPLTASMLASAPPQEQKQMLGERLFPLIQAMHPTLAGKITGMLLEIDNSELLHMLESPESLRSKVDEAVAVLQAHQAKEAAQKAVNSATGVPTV
PABP FP inh = blocks human PABP binding to poly(A) RNA. P11940. fluorescence polarization. calls only at 35 µM. hit rate 1% among 290,000;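 further: calls also rest on retests at 20 µM and on dose response follow-up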
* marks the source's active call; other numbers are inactive results; i = inactive; u = inconclusive; x = no result given; + = active, no number; ! = repeats disagree. Unless noted, how the calls were made is not given here.

SMILES	EBV gp42 block	MEX-5 binding	eIF4H inh	PABP1 MLLE inh	PABP FP inh
Cc1cc(-c2ccco2)c(C#N)c2nc3ccccc3n12	x	-20	88*	16	+
CC1(C(=O)NC2CCc3ccccc32)CCN1CCc1ccccc1 (stereo not drawn)	x	x	x	-8	x
CCOC(=O)n1c2ccccc2c(=O)n1CCO	x	x	x	1	x
COc1ccc(CCNc2nc(-c3cccnc3)cs2)cc1OC	138*	0	-2	-12	i
CC1(C(=O)NS(=O)(=O)c2ccccc2)CCN1C(=O)CCc1ccc(Cl)cc1Cl (stereo not drawn)	x	x	x	8	x
CN1C2C=C3C(C#N)=C(N)C(C#N)(C#N)[C@@H](c4ccsc4)[C@@H]3C1CC2 (stereo partly drawn)	-4	-4	66*	x	+
O=C1CC(c2ccc(Cl)cc2)CC(=O)C1CS(=O)(=O)c1ccccc1 (stereo not drawn)	-1	-1	-4	31	i
Cc1ccc2cc(CCNC(=O)c3ccco3)c(=O)[nH]c2c1	-9	3	4	-1	i
Cc1ccc(Nc2ccc([N+](=O)[O-])ccc2=O)cc1	x	-28*	x	-12	x
N#CCCN(C(=O)CSc1ccc2c(c1)OCCO2)c1ccccc1	-23	1	9	41*	i
Cc1ccccc1CNC(=O)c1[nH]c(C(F)(F)F)nc1-c1ccccc1	x	x	x	16	x
Cc1cc(C(=O)CSc2nnc(NCc3ccccc3)s2)c(C)n1C	2	0	-9	9	i
CCOC(=O)c1cc(CC)sc1/N=C/C1=C(O)CC(C)(C)CC1=O	-9	-4	15	27	i
Fc1c(F)c(F)c(N=Cc2ccc3ncccc3c2)c(F)c1F	0	-2	0.6*	3	+
CC(C)N(C(=O)C[n+]1ccc(/C=N/O)cc1)C(C)C	77*	0	5	10	i
Cc1cccc(CN2CCN(C3CN(Cc4ccc([N+](=O)[O-])cc4)S(=O)(=O)C3)CC2)c1 (stereo not drawn)	x	x	x	2	x
N#Cc1cccc(NC(=O)c2cc(C3CCCCN3S(=O)(=O)c3ccccc3)on2)c1 (stereo not drawn)	x	x	x	-5	x
Cc1ccc(C)c2c1c1ccccc1n2C	-6	0	-2	8	i
CC(=O)c1ccc(OCC(=O)OCC(=O)c2ccc(S(=O)(=O)N3CCCCC3)cc2)cc1	x	x	x	-10	x
Cc1c(CCC(=O)NCCCCCC(=O)O)c(=O)oc2cc3occ(-c4ccccc4)c3cc12	x	0	72*	12	+
O=c1[nH]c(=S)[nH]cc1Oc1ccc(Cl)cc1Cl	-11	-4	10	46*	i
NS(=O)(=O)c1ccc(NC(=O)c2ccc(S(=O)(=O)N3CCCCC3)cc2)cc1	x	x	x	-3	x
CCN1C(=O)[C@H]2[C@@H](c3ccc(OC)cc3)N[C@]3(CCCN(Cc4ccc(C)cc4)C3=O)[C@H]2C1=O	x	x	x	-18	x
Cn1cc(/C=N/NC(=O)c2ccc(C#N)cc2F)c2ccccc21	-3	-5	4	3	+
Cc1cc2ccccc2n1CCNC(=O)c1cccs1	-4	-5	42*	14	+
SMILES	EBV gp42 block	MEX-5 binding	eIF4H inh	PABP1 MLLE inh	PABP FP inh
NC(=O)N1c2ccccc2C=Cc2ccccc21	0	1	4	-18	i
CCOC(=O)N1CCN(C(=O)c2[nH]c(C(F)(F)F)nc2-c2ccccc2)CC1	x	x	x	5	x
CN(C)c1ccc(N=Cc2nc(-c3ccccc3)oc2O)cc1	166*	-64*	u	139	u
Nc1c(C(=O)NCC2CCCO2)sc2nc3c(c(-c4ccco4)c12)CC/C3=C\c1ccco1 (stereo not drawn)	98*	x	110*	-34	i
Cn1cc(-c2coc3c(C(=O)NCc4cccc(Cl)c4)cccc23)cn1	x	x	x	-48	x
CC(=O)N=Cc1c(C)c(C#N)c(=O)n(C)c1O	-4	-3	u	13	i
O=C(N/N=C/c1ccc(-c2cccc([N+](=O)[O-])c2)o1)c1ccc([N+](=O)[O-])cc1	-8	-35*	-3	10	i
COc1c(C=O)cc2c3c1CCCN3CCC2	x	1	0	-8	i
COc1ccc(NC(=O)CSc2nc3ncccc3[nH]2)cc1OC	1	-3	-3	-4	i
O=C1c2cccc3c(N4CCCCC4)ccc(c23)C(=O)N1CCO	-1	-26*	u	53	u
CCC(C)CNC(=O)c1cccc(OC2CCN(CC(C)(C)C)CC2)c1 (stereo not drawn)	x	-5	x	2	x
O=C(Oc1ccc[nH]c1=O)c1cc([N+](=O)[O-])cc([N+](=O)[O-])c1	-15	1	50	-5	+
O=C(Nc1cccc(N=Cc2cc(Br)cc(Br)c2O)c1)c1ccco1	38	-3	u	-8	+
